Reference: PubChem BioAssay
Activity calls are given as the source filed them.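 How the source made its calls: active means compounds giving at least 50% inhibition in the cell-based MKP-3 phosphatase rescue imaging test; inactive means the rest.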

The molecules below were run against Dual specificity protein phosphatase 6 (Homo sapiens) (UniProt Q16828) (assay: DUSP6 inhibitors restoring Erk phosphorylation by chemical complementation, primary imaging in DUSP6-transfected HeLa (AID 609;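 further: phospho-Erk level distribution per well compared with pooled transfected vehicle control wells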)). Details: HeLa MKP-3 transfected, phospho-Erk imaging KS statistic; at 10 µM; stronger effect = higher value; cells stimulated with TPA for 15 min.
Chain of Dual specificity protein phosphatase 6 (Homo sapiens) (Q16828 whole entry, looked up): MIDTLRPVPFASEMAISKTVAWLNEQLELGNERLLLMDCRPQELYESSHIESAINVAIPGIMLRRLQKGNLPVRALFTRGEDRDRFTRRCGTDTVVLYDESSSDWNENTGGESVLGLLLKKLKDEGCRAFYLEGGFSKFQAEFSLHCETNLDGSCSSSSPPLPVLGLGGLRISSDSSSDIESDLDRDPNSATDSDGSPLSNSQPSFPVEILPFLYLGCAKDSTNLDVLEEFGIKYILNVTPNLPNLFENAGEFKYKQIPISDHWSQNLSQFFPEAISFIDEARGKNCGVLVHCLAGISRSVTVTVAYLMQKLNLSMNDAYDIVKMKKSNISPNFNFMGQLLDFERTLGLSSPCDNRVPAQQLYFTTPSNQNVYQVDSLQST
For `CCCCOC(=O)Nc1ccc(S(=O)(=O)Nc2nc(C)cc(C)n2)cc1`, the inhibition was 2.92% (inactive).
`COc1ccc(C=NCCC2(O)CC(C)N(C)CC2C)cc1` (stereo not drawn) was tested, and the inhibition was -7.01% (inactive).
For `Cc1ccc(C(C)C)c(OCCNc2nc3c(c(=O)n(C)c(=O)n3C)n2C)c1`, the inhibition was -4.27% (inactive).
With `CCOC(=O)CCc1c(C)c(C#N)c2nc3ccccc3n2c1-n1ccnc1C` the inhibition was 7.93% (inactive).
`C=CCSc1nc(C)c(CC=C)c(=O)[nH]1` was tested, and the inhibition was 11.9% (inactive).
`CC1C[C@@]2(NC(=O)NC2=O)C(C)CN1C` (stereo partly drawn) was tested, and the inhibition was -3.98% (inactive).
`Cc1nnc(C)n1/N=C/c1cc(Br)cc(Br)c1O` was tested, and the inhibition was 1.6e-07% (inactive).
With `Clc1ccc2[nH]c3c(NCCN4CCOCC4)ncnc3c2c1` the inhibition was -2.47% (inactive).
With `Cc1cc(C)n(CC(=O)N2c3ccccc3Sc3ccccc32)n1` the inhibition was 15.9% (inactive).
With `Cn1c(NCC(O)c2ccccc2)nc2c1c(=O)n(Cc1ccc(Cl)c(Cl)c1)c(=O)n2C` (stereo not drawn) the inhibition was 6.04% (inactive).
In the case of `COc1ccccc1-c1nn2c(-c3ccco3)nnc2s1`, the inhibition is reported as -2.47% (inactive).
With `CCCCNC(=O)c1c(N)n(/N=C/c2cccnc2)c2nc3ccccc3nc12` the inhibition was 24.5% (inactive).
For `CCOc1ccc(C2C(C(=O)c3ccc(C)o3)=C(O)C(=O)N2CCCN(CC)CC)cc1` (stereo not drawn), the inhibition was -2.47% (inactive).
